The results in this text go back to paper PMC4336329 (PLoS ONE, 2015).

Out of some 310,000 compounds screened, about 14,000 (4.5%) showed an effect of 50% or more. The effect is printed as a negative number. Shown is part of a subset that was picked to be rich in strong results.
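Further: peak tail current of the secondary pulse compared with the same well before compound.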

For this experiment, the target named is human ether-à-go-go-related gene (hERG) potassium channel (human, UniProt Q12809). As to the kind of experiment: primary screen, population patch clamp on CHO cells stably expressing hERG; higher = less effect of the substance.
Sequence of human ether-à-go-go-related gene (hERG) potassium channel (Q12809 whole entry, looked up): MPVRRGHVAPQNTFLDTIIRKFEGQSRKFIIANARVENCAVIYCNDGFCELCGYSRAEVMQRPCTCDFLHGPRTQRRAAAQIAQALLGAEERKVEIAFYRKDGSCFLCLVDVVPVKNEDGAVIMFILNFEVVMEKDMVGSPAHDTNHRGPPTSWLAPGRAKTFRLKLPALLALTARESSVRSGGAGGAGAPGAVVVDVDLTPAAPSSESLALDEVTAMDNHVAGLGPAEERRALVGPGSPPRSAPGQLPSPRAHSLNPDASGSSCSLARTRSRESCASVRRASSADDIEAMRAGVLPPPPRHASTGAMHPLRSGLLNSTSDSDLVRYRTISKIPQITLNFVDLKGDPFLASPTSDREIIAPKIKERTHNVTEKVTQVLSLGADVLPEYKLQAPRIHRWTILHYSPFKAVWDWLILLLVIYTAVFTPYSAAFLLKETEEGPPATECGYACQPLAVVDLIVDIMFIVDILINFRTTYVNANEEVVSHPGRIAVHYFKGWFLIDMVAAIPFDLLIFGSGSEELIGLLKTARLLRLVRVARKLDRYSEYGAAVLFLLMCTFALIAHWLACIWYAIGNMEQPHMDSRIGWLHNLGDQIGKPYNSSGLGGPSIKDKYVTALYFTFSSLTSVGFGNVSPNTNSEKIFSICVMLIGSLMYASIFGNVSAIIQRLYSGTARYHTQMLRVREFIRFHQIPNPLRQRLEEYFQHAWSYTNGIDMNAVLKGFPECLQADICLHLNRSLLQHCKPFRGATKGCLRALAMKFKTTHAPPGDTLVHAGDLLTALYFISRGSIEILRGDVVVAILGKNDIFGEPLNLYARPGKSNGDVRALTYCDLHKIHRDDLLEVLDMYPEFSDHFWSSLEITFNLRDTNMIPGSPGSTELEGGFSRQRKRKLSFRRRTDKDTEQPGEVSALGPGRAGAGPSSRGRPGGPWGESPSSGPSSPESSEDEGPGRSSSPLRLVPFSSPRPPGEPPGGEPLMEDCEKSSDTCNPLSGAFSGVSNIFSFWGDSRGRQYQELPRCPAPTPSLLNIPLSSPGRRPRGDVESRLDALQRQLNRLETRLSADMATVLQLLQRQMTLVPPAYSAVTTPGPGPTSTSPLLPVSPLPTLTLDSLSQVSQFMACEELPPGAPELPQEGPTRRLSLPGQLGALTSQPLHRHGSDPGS
As for `COc1ccc(CNC(=O)COC(=O)[C@H](Cc2c[nH]c3ccccc23)NC(=O)c2cccs2)cc1`, the “hERG current change (%, negative = inhibition) at 10uM” value is given as -0.701%.

Take `O=C(Nc1cc(Oc2ccccc2)cc([N+](=O)[O-])c1)C12CC3CC(C1)CC(n1cnc(Cl)n1)(C3)C2`: the “hERG current change (%, negative = inhibition) at 10uM” value came to 13.9%.

As for `Cc1ccc(CN2C3=NC(=O)CN3c3ccccc32)cc1`, the “hERG current change (%, negative = inhibition) at 10uM” value turned out to be -5.41%.

As for `OCC1(CCc2ccccc2)CCN(Cc2cccn2-c2cccnc2)CC1`, the “hERG current change (%, negative = inhibition) at 10uM” value is listed as -49.4%.

As to `Cc1ccc(S(=O)(=O)N2CCN(C(=O)COC(=O)c3ccccc3Cl)CC2)c(C)c1`, the “hERG current change (%, negative = inhibition) at 10uM” value was -12.5%.

With `c1ccc2c(c1)NC1(CCCC1)n1c-2nc2ccccc21`, the “hERG current change (%, negative = inhibition) at 10uM” value is listed as -9.46%.

On to `Cl.Fc1cccc(Nc2c3c(nc4ccccc24)CCC3)c1`, for which the “hERG current change (%, negative = inhibition) at 10uM” value is given as -68.2%.

As for `CCn1cc(C(=O)N2CCN(c3ccc(C(C)=O)cc3)CC2)c2cc(OC)c(OC)cc2c1=O`, the “hERG current change (%, negative = inhibition) at 10uM” value was determined as -44.3%.

`CC(C)CCNC(=O)C1CCCN(S(=O)(=O)c2ccc(-n3cnnn3)cc2)C1` (centres unmarked): the “hERG current change (%, negative = inhibition) at 10uM” value came out at 22.5%.

Take `Clc1ccc(CO/N=C/c2cccs2)cc1`: the “hERG current change (%, negative = inhibition) at 10uM” value turned out to be 12.4%.

Take `COc1ccc(Cn2c(SCc3ccc(C)cc3)nc3cc(OC)c(OC)cc3c2=N)cc1Cl`: the “hERG current change (%, negative = inhibition) at 10uM” value is reported as 14.6%.

Regarding `CC(NC(=O)c1ccccc1)c1nc2ccccc2n1Cc1ccccc1F` (centres unmarked), the “hERG current change (%, negative = inhibition) at 10uM” value amounted to 0.996%.

For `O=C(CCc1ccccc1)Nc1ccnn1C1CCN(C/C=C/c2ccccc2)CC1`, the “hERG current change (%, negative = inhibition) at 10uM” value is reported as -72.1%.

`O=C(C1=C[C@@H](c2csc3ccccc23)C[C@@H](OCCCCO)O1)N1CCN(Cc2ccc3c(c2)OCO3)CC1`: the “hERG current change (%, negative = inhibition) at 10uM” value is listed as -11%.

In the case of `COc1ccc(OC)c(-c2nn(-c3ccccc3)cc2C(=O)NCC(c2ccco2)N2CCCC2)c1` (centres unmarked), the “hERG current change (%, negative = inhibition) at 10uM” value is given as -63.7%.

For `O=C(c1ccc2c(c1)OCO2)N1CCOCC1`, the “hERG current change (%, negative = inhibition) at 10uM” value is given as 17.5%.

Consider `CC(C)c1cc(NCC2CCCO2)n2c(nc3ccccc32)c1C#N` (centres unmarked), for which the “hERG current change (%, negative = inhibition) at 10uM” value was determined as -41%.

In the case of `CCN(C(=O)c1ccc(Cl)c([N+](=O)[O-])c1)c1ccccc1`, the “hERG current change (%, negative = inhibition) at 10uM” value turned out to be -5.95%.

Consider `CCCN1CCc2c(sc(NC(=O)CCS(=O)(=O)c3ccccc3)c2C(N)=O)C1.Cl`, for which the “hERG current change (%, negative = inhibition) at 10uM” value stood at -27.3%.

Take `CC(C)(C#CCN1CCCCC1)OCCOC(c1ccccc1)c1ccccc1.Cl`: the “hERG current change (%, negative = inhibition) at 10uM” value turned out to be -21.3%.

Consider `COc1ccc(CCNC(=O)c2c(C)nc3ccccn23)cc1`, for which the “hERG current change (%, negative = inhibition) at 10uM” value is -4.75%.

For `COc1cc(/C=C/C(=O)O)cc(S(=O)(=O)Nc2ccc3cn[nH]c3c2)c1OC`, the “hERG current change (%, negative = inhibition) at 10uM” value stood at 9.74%.

Take `CCOc1ccc(C(=O)Nc2nnc(C)s2)cc1OCC`: the “hERG current change (%, negative = inhibition) at 10uM” value was -4.04%.

Regarding `CSc1ncc(CN2CCCC(C(=O)c3sccc3C)C2)cn1` (centres unmarked), the “hERG current change (%, negative = inhibition) at 10uM” value was -55.2%.

For the compound `NC(=S)N=Nc1c(O)n(CC(=O)Nc2ccccc2)c2ccccc12`, the “hERG current change (%, negative = inhibition) at 10uM” value stood at 16.4%.

As to `CC(C)CNc1nc(Oc2ccc(=O)[nH]n2)nc(N(C)C)n1`, the “hERG current change (%, negative = inhibition) at 10uM” value is 8.46%.

Turning to `CC(=O)[C@@H]1[C@@H](C)N(Cc2ccccc2)C(=O)N[C@H]1c1cccc(C(F)(F)F)c1`, the “hERG current change (%, negative = inhibition) at 10uM” value is on record as 5.55%.

Consider `COCc1nnc(NC(=O)CCCOc2ccccc2OC)s1`, for which the “hERG current change (%, negative = inhibition) at 10uM” value is 9.6%.

As for `COC(=O)c1ccc(COc2ccc(Cl)cc2)o1`, the “hERG current change (%, negative = inhibition) at 10uM” value came to 2.11%.

Consider `CC(C)CN(C(=O)CN(C)C(=O)Cc1ccccc1Cl)c1c(N)n(CC(C)C)c(=O)[nH]c1=O`, for which the “hERG current change (%, negative = inhibition) at 10uM” value worked out at 20.7%.

`O=C1Nc2ccccc2Oc2cc([N+](=O)[O-])cc(Oc3ccccc3)c21`: the “hERG current change (%, negative = inhibition) at 10uM” value is on record as -24.5%.

`O=C(CCC(=O)N(CC(=O)NC1CCCCC1)c1ccc(F)cc1)Nc1nccs1`: the “hERG current change (%, negative = inhibition) at 10uM” value was -73.7%.

Consider `COCC1CCCN(Cc2cn[nH]c2-c2cc3ccccc3o2)C1` (centres unmarked), for which the “hERG current change (%, negative = inhibition) at 10uM” value is -47.5%.

In the case of `CCN(Cc1ccccc1)C(=O)c1ccccc1C`, the “hERG current change (%, negative = inhibition) at 10uM” value was 1.76%.

Regarding `COc1cccc(CNc2nc(C(F)(F)F)nc3ccccc23)c1`, the “hERG current change (%, negative = inhibition) at 10uM” value is listed as 0.0262%.

Consider `CC1=NNC(=O)C1CC(=O)N/N=C/C(Br)=C/c1ccccc1` (centres unmarked), for which the “hERG current change (%, negative = inhibition) at 10uM” value is 9.09%.

`COc1ccccc1OCCNCC(O)COc1cccc2[nH]c3ccccc3c12` (centres unmarked): the “hERG current change (%, negative = inhibition) at 10uM” value is -65.6%.

Take `CN(C)CCCN(C(=O)c1cccs1)c1nc2cc3c(cc2s1)OCO3.Cl`: the “hERG current change (%, negative = inhibition) at 10uM” value was -56.8%.

In the case of `Cc1occc1-c1nnc(SCC(N)=O)n1Cc1ccccc1`, the “hERG current change (%, negative = inhibition) at 10uM” value was 3.5%.

For `CCC1(C)Cc2c(sc3nc(SC)nc(NCCN(C)C)c23)CO1` (centres unmarked), the “hERG current change (%, negative = inhibition) at 10uM” value worked out at -42.9%.

Turning to `O=C(NCc1ccco1)c1c2c(nc3ccccc13)CCC2`, the “hERG current change (%, negative = inhibition) at 10uM” value is -24.8%.

Regarding `O=C(CCC1N=C2c3ccccc3N=C(SCc3ccccc3Cl)N2C1=O)NCc1ccco1` (centres unmarked), the “hERG current change (%, negative = inhibition) at 10uM” value is listed as -32.4%.

Take `CC(C)Cn1c(N)c(C(=O)CSc2nc3ncc(Cl)cc3[nH]2)c(=O)n(C)c1=O`: the “hERG current change (%, negative = inhibition) at 10uM” value stood at -0.019%.

Consider `COc1ccc(CN2CCN(S(=O)(=O)c3ccc(F)cc3)CC2)c(OC)c1OC.O=C(O)C(=O)O`, for which the “hERG current change (%, negative = inhibition) at 10uM” value is on record as -23.4%.
